Measured values as given in PubChem BioAssay AID602292 (National Center for Advancing Translational Sciences (NCATS), 2012).
Among all 1,300 compounds or so, about 380 (29%) were called active. Roughly 37% stayed inconclusive and do not appear here. The call rests on the fitted dose curve; in most records, active means well fitted inhibition curve with a large enough effect; inconclusive means small, poorly fitted or top-dose-only effect; inactive means flat fitted curve, though single readings scatter. The list shows a part of the results. Entries that show only a call come without a potency.
Further: nearly all actives have a fitted effect of over 80% in size.
Potency means the concentration at half of the fitted maximal effect.

Each compound was assayed against Thyrotropin receptor (Homo sapiens) (UniProt P16473) (assay: qHTS for antagonists of the Thyroid Stimulation Hormone Receptor: Hit Validation in Primary Screen). Conditions: TSHR-expressing cells, cAMP antagonist mode; series mostly up to 58 µM.
Chain of Thyrotropin receptor (Homo sapiens) (P16473 whole entry, looked up): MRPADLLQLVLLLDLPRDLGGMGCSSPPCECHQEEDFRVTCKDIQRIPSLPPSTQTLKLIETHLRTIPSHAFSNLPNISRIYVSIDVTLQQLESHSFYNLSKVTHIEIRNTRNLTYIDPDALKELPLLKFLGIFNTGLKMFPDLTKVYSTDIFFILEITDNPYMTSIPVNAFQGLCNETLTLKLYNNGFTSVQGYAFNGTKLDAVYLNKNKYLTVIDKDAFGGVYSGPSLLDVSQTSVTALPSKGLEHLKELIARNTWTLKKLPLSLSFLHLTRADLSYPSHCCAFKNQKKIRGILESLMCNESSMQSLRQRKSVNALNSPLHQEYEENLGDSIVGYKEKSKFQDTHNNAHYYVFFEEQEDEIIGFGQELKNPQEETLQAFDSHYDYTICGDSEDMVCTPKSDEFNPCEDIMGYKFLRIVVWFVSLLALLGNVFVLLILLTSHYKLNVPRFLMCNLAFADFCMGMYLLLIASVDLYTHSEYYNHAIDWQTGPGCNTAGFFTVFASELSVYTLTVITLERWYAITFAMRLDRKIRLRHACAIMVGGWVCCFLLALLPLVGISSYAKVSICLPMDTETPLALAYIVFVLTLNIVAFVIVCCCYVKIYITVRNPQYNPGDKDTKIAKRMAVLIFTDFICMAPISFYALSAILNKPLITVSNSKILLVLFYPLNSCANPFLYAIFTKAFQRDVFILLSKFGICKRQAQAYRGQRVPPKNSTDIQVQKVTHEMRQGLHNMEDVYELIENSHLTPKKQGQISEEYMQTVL
Summary of the method: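 TSHR-expressing cells were pretreated with compound, then stimulated with TSH at EC80 (4nM final) for 2 hours at 37 deg C. Cellular cAMP measured by competitive HTRF (anti-cAMP cryptate, cAMP-d2) after 30 min at room temperature.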
With `Cc1ccc(S(=O)(=O)/N=C2/NC(=O)/C(=C\c3cc(Br)cc(Br)c3O)S2)cc1` the Potency was 15.1 µM (active). `CCOc1cc(NC(=O)C2CC2)c(OCC)cc1NC(=O)c1cccc(F)c1` was tested, and the Potency was “inactive”. For `O=C1/C(=C\c2cc([N+](=O)[O-])ccc2O)SC(=S)N1Cc1ccc(Cl)cc1`, the Potency was 2.69 µM (active). In the case of `CC1=C(C(=O)N2CCCC(N3CCN(c4ccccc4C)CC3)C2)OCCO1` (stereo not given), the Potency is reported as “inactive”. With `CCOC(=O)C1(CCOc2ccccc2)CCN(Cc2cccc(OC)c2O)CC1` the Potency was “inactive”. `Cc1ccc(NC(=O)Nc2ccc3c(c2)OCO3)c(OC(F)F)c1` was tested, and the Potency was “inactive”. For `CCCn1c(=O)c2[nH]c(C3CCCC3)nc2n(CCC)c1=O`, the Potency was “inactive”. With `CC(=O)OCCNc1cc(Sc2nc3ccccc3[nH]2)c2nonc2c1[N+](=O)[O-]` the Potency was 26.9 µM (active). In the case of `O=C(NCc1cccc(Cl)c1)c1cc(COc2ccc3ncccc3c2)on1`, the Potency is reported as 9.53 µM (active). With `Cc1nn(-c2ccccc2)c(C)c1NC(=O)COc1ccc(Br)cc1Cl` the Potency was 23.9 µM (active). For `CN(C)c1ccc(N/C=C/C(=O)C(F)(F)F)cc1`, the Potency was “inactive”. `COc1ccc(CNC(=O)CCS(=O)(=O)c2ccc3c(c2)CCN3C(C)=O)cc1` was tested, and the Potency was “inactive”. For `CN(C)c1ccc(NC(=O)Oc2ccccc2)cc1`, the Potency was “inactive”. With `Cc1ccc2c(c1)[nH]c1c(N3CCN(Cc4ccccc4)CC3)ncnc12` the Potency was 30.1 µM (active). With `Cc1ccccc1C(=O)N1CCN(c2ccc(NC(=S)NC(=O)c3ccco3)cc2)CC1` the Potency was 21.3 µM (active). `COc1ccc(NC(=O)Cc2nc3ccccc3[nH]2)cc1` was tested, and the Potency was “inactive”. In the case of `COc1ccc(-c2nnc(CSc3nc4ccccc4c(=O)n3CC3CCCO3)o2)cc1OC` (stereo not given), the Potency is reported as “inactive”. With `Cc1ccc(C)c(N2CCN(S(=O)(=O)c3ccc4c(c3)CC(C)N4C(=O)C3CC3)CC2)c1` (stereo not given) the Potency was “inactive”. `Cc1cc(NC(=O)c2ccccc2)c(Cl)cc1N` was tested, and the Potency was “inactive”. For `CCc1cc(CNC(=O)CC2C(=O)NCCN2Cc2ccc(-c3ccccc3)cc2)on1` (stereo not given), the Potency was “inactive”. `CC(C)C1Nc2c(O)cc(Cl)c([N+](=O)[O-])c2C2C=CCC21` (stereo not given) was tested, and the Potency was 8.49 µM (active). For `CC(=O)N/C(=C\c1ccc(Cl)cc1)C(=O)O`, the Potency was “inactive”. With `CC(=O)c1cccc(NC(=O)CCCSc2ccccc2)c1` the Potency was “inactive”. For `CC1CCCN(S(=O)(=O)c2csc(C(N)=O)c2)C1` (stereo not given), the Potency was “inactive”. In the case of `CC(=O)c1cccc(NC(=O)c2sc3nc4n(c(=O)c3c2C)CCCC4)c1`, the Potency is reported as “inactive”. In the case of `CCN(C(=O)CSc1nnc(CNc2cccc(OC)c2)n1C1CCCCC1)C1CCS(=O)(=O)C1` (stereo not given), the Potency is reported as “inactive”. `COc1cc(C(=O)N/N=C/c2cn(Cc3ccccc3)c3ccccc23)ccc1O` was tested, and the Potency was “inactive”. In the case of `Cn1c(N)c(Sc2ccccc2[N+](=O)[O-])c(=O)n(C)c1=O`, the Potency is reported as “inactive”. With `COc1ccc(CNC(=O)CCS(=O)(=O)c2cc3c(cc2Cl)NC(=O)CO3)cc1` the Potency was “inactive”. With `O=C(NCCN1CCOCC1)c1c(Cl)cccc1Cl` the Potency was “inactive”. In the case of `COc1ccc(NC2CCCN(C(=O)CCc3cccc(F)c3)C2)cc1` (stereo not given), the Potency is reported as “inactive”. With `Nc1ccn(Cc2ccccc2F)n1` the Potency was “inactive”. `Fc1ccc2[nH]c3c(N4CCN(Cc5ccc6c(c5)OCO6)CC4)ncnc3c2c1` was tested, and the Potency was 23.9 µM (active). In the case of `CCOc1ccccc1NC(=O)C1(S(=O)(=O)c2ccc(Cl)cc2)CC1`, the Potency is reported as “inactive”. With `COc1ccc(-c2cc(C3CCN(c4cc(Cl)nc(N)n4)CC3)[nH]n2)cc1` the Potency was 37.9 µM (active). With `COC(CNC(=O)c1ccc(Cn2c(=S)[nH]c3cc4c(cc3c2=O)OCO4)cc1)OC` the Potency was “inactive”. In the case of `Clc1ccc2c(c1)-c1nnc(Br)n1-c1ccccc1S2`, the Potency is reported as 26.9 µM (active). In the case of `C=CS(=O)(=O)c1sc(Cl)c(N2CCOCC2)c1[N+](=O)[O-]`, the Potency is reported as 26.9 µM (active). `CC(C)Oc1ccc(C(=O)NCCNC(=O)c2ccco2)cc1` was tested, and the Potency was “inactive”. `Cc1ccc(NS(=O)(=O)c2cc(C(=O)Nc3cccc([N+](=O)[O-])c3)ccc2C)cc1` was tested, and the Potency was 21.3 µM (active). With `CCc1ccc(-c2nnn(CCC(=O)OC)n2)cc1` the Potency was “inactive”. With `Cc1nc2ccc(C(=O)Nc3ccc4nc[nH]c4c3)cc2[nH]1` the Potency was “inactive”. In the case of `CCC(=O)OCCNc1cc(Sc2nccn2C)c2nonc2c1[N+](=O)[O-]`, the Potency is reported as 19 µM (active). For `Fc1ccc2[nH]c3c(N4CCN(c5ccccc5)CC4)ncnc3c2c1`, the Potency was 30.1 µM (active). In the case of `N#C/C(=N\Nc1ccc(S(=O)(=O)N2CCc3ccccc32)cc1)C(N)=S`, the Potency is reported as 9.53 µM (active). In the case of `Cc1cc(=O)oc2ccc(OCc3ccccc3)cc12`, the Potency is reported as “inactive”. With `Cc1ccc(NC(=O)c2ccccc2NS(=O)(=O)c2ccc(F)cc2)cc1S(=O)(=O)N1CCCCC1` the Potency was 3.79 µM (active). With `C=C(C)C(=O)OCC(O)COc1ccc(C(C)(C)c2ccc(OCC(O)COC(=O)C(=C)C)cc2)cc1` (stereo not given) the Potency was 21.3 µM (active). In the case of `O=C(COc1cccc2ccccc12)Nc1ccc(Cl)cc1C(=O)O`, the Potency is reported as 4.78 µM (active). In the case of `CC1CN(C(=O)CCn2c(=O)oc3ccccc32)CC(C)O1` (stereo not given), the Potency is reported as “inactive”. In the case of `O=[N+]([O-])c1ccc(S(=O)(=O)c2ccccc2)nc1`, the Potency is reported as 37.9 µM (active). For `O=C(NN=C1CCCC1)c1cc(Cl)cc(Cl)c1O`, the Potency was “inactive”. `CC(C)OCCCn1c(=O)c2ccccc2n2c(CCC(=O)NC3CCN(Cc4ccccc4)CC3)nnc12` was tested, and the Potency was “inactive”. With `CN(Cc1ccco1)S(=O)(=O)c1csc(C(N)=O)c1` the Potency was “inactive”. With `COc1ccc(C(=O)NC2CCCc3c2cnn3-c2cccc(C)c2C)c(OC)n1` (stereo not given) the Potency was 21.3 µM (active). With `COc1ccc(-c2nn(-c3ccccc3)cc2/C=N/NC(=O)c2ccc(Br)o2)cc1` the Potency was 9.53 µM (active). In the case of `Cc1ccc(CNC(=O)CSc2nnc3c(n2)[nH]c2ccccc23)cc1`, the Potency is reported as “inactive”. For `COc1ccc(NS(=O)(=O)c2cn(C)cn2)cc1Cl`, the Potency was “inactive”. `CCOc1cc(S(=O)(=O)n2cnc(C)c2)ccc1Cl` was tested, and the Potency was “inactive”. `O=S(=O)(Nc1cc(Cl)ccc1-n1cncn1)c1cc(Br)ccc1Br` was tested, and the Potency was 15.1 µM (active). With `C=CCNC(=O)c1ccc(NC(=O)C2=CSCCO2)cc1` the Potency was “inactive”. `O=C(Nc1ccc(C(F)(F)F)cc1)c1csc(-c2ccncc2)n1` was tested, and the Potency was 60.1 µM (active). For `CSc1ccccc1OCc1cc(C(=O)NC2CCc3ccccc32)no1` (stereo not given), the Potency was “inactive”. With `Cc1cc(C(=O)COC(=O)c2ccc(O)cc2O)c(C)n1-c1ccccc1` the Potency was 23.9 µM (active). For `CCOC(=O)Cn1c(=NC(=O)CSC(C)=O)sc2ccccc21`, the Potency was “inactive”.
